Each structure is given as a SMILES string. The whole screen tested about 330,000 compounds, of which about 7,300 (2.2%) were called active.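 How the source made its calls: active means inhibition of at least 40%; inactive means the rest.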 This excerpt belongs to a sample that is enriched for actives.

A short description of this experiment: growth inhibition of tim10-1 ts yeast – luminescence, uHTS, primary screen (AID 463190).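 Further: mutant grown at 25 °C; 0% = DMSO wells with yeast and 100% = wells holding no yeast.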 The conditions noted are these: S. cerevisiae tim10-1 ts strain growth, BacTiter-Glo, 24 h; at 20 µM; active compounds read high.
A word on the inhibition: it is the relative decrease from the control value, in per cent. For `COc1ccc(NC(=O)c2sc(N3CCOCC3)nc2-c2ccccc2)c(OC)c1`, the inhibition was 33.9% (inactive). To `CC(=O)NC(Cc1ccccc1)C(=O)NC1CCN(c2ncccc2[N+](=O)[O-])CC1` (stereo not drawn) belongs 10.4% (inactive); to `Cc1nc2ccccc2cc1OCc1ccc(F)cc1`, 40.5% (active); to `Cc1cc(-c2ccc(S(=O)(=O)N3CCN(c4cccc(C(F)(F)F)c4)CC3)s2)on1`, -2.35% (inactive). Then `COCCN(CCOC)c1nc(N)c2c(N)nc3c(c2c1C#N)CC(=O)N3Cc1ccc(Cl)cc1`, with 28.9% (inactive); and `Oc1c(C(c2ccccn2)N2CCOCC2)ccc2cccnc12` (stereo not drawn), with 43.7% (active); and `Cc1csc(NC(=O)C2=COCCO2)n1`, with 6.44% (inactive). To `CC(c1ccco1)N(C(=O)Nc1ccccc1)C1CCCCC1` (stereo not drawn) belongs 48.1% (active); to `CCOC(=O)C(=CNc1cccc(C)n1)C(=O)OCC`, -6.8% (inactive). In the case of `O=C(CSc1ccc(-c2ccc(Br)cc2)nn1)NCC1CCCO1` (stereo not drawn), the inhibition was 17.5% (inactive).

`COc1cc(/C=N/NC(=O)Cc2ccccc2)cc(OC)c1OC`: the inhibition is 2.14% (inactive).

Regarding `CCOC(=O)c1cccc(NC(=O)CCOc2ccccc2)c1`, the inhibition was 12.6% (inactive).

Take `Cc1ccc(C(=O)N/C(=C/c2cccs2)C(=O)N2CCCCC2)cc1`: the inhibition is 19.1% (inactive).

`NC(=O)CCC(NS(=O)(=O)c1ccc(Cl)cc1)C(=O)NCc1ccccc1Cl` (stereo not drawn): the inhibition was -4.94% (inactive). For `N#CC(C(N)=O)=C1CCC2(CC1)OCCCCO2`, the inhibition is 17.1% (inactive). To `O=C(c1ccccn1)c1ncc(C(F)(F)F)cc1Cl` belongs 7.58% (inactive). Then `c1ccc(-c2nnc3n2NC(c2ccc4c(c2)OCO4)S3)cc1` (stereo not drawn), with 51.2% (active); and `CN(C(=O)CSc1nnc(Nc2ccccc2)s1)C1CCS(=O)(=O)C1` (stereo not drawn), with 8.97% (inactive); and `FC(F)(F)Oc1ccc(NC(=S)NCc2ccccc2)cc1`, with 41.8% (active). To `Cn1nnnc1SCC(=O)NNC(=O)c1ccc(Br)cc1` belongs 0.63% (inactive); to `CCOc1cc(C)ccc1OCc1nnc(SCC(=O)Nc2cccc(C(=O)O)c2)n1-c1ccccc1`, 4.93% (inactive); to `CCN1C(=NCCc2cccnc2)N[C@@H](c2ccccc2)C(C(=O)OC)=C1C`, 0.495% (inactive). Consider `CCOC(=O)Cc1csc(NC(=O)CSc2nnc(-c3cccnc3)n2Cc2ccco2)n1`, for which the inhibition was 13.4% (inactive). On to `COc1ccc(CCNc2nc(C)cc(C)n2)cc1OC`, for which the inhibition was -4.02% (inactive).

Take `O=C(Cc1ccc2c(c1)CCCC2)Nc1ccccc1Cl`: the inhibition was 10.5% (inactive). For the molecule `Cc1cc(C)cc(NC(=O)C2CCCN(S(=O)(=O)c3ccc4[nH]c(=O)ccc4c3)C2)c1` (stereo not drawn), the inhibition is -13.6% (inactive). To `O=C(C1CCC(=O)N(C2CC2)C1)N1CCN(c2ccc(Cl)cc2)CC1` (stereo not drawn) belongs -6.67% (inactive); to `COc1ccc(NC(=O)c2cc3nc(-c4ccccc4)cc(C)n3n2)cc1OC`, 51.1% (active).

For the molecule `COc1ccc(/C(N)=N/OC(=O)Oc2ccccc2)cc1`, the inhibition was 5.03% (inactive).

On to `Cc1nonc1C(=O)N/N=C/c1ccc(O)cc1`, for which the inhibition was 51.4% (active). Take `CCOC(=O)N1CCC(NC(=O)C(NS(=O)(=O)c2ccc3c(c2)CCN3C(=O)CC)C(C)C)CC1` (stereo not drawn): the inhibition was -1.74% (inactive). To `Cc1ccccc1CC1(CO)CCCN(Cc2ccc3c(c2)OCCO3)C1` (stereo not drawn) belongs 8.67% (inactive); to `Cc1ccc(OS(=O)(=O)c2ccc(-c3csc(C)n3)s2)c(C)c1`, 10.6% (inactive); to `Cc1ccc(CS(=O)(=O)c2ncc(Cl)c(C(=O)Nc3nnc(C)s3)n2)cc1`, 20.6% (inactive). Then `COc1cccc(-c2cc3nc4c(c(N5CCC6(CC5)OCCO6)n3n2)CCCC4)c1`, with 41.5% (active); and `CN(NS(=O)(=O)c1cccs1)c1ncc(C(F)(F)F)cc1Cl`, with 15.9% (inactive).

For the molecule `Cn1c(CN2CCOCC2)nc2cc(NC(=O)c3ccc(Cl)cc3)ccc21`, the inhibition was 15.9% (inactive). Then `COc1ccc(C(=O)c2c(C)oc3cc([N+](=O)[O-])c(O)c([N+](=O)[O-])c23)cc1`, with 12.5% (inactive); and `CCOC(=O)C1=C(c2ccccc2)NC(=O)NC1c1cc(OCC)c(O)c([N+](=O)[O-])c1` (stereo not drawn), with -5.37% (inactive); and `COc1ccc2oc(-c3cccc(NC(=O)CSc4ccc(Cl)cc4)c3)nc2c1`, with 21.6% (inactive). To `Cc1[nH]c2ccccc2c1C(=O)CSCC(=O)O` belongs 12.6% (inactive); to `FC(F)(F)c1cccc(NC(=S)Nc2cccc(Cl)c2)c1`, 48.1% (active). Turning to `Cc1cccc(N(C)C(=O)CN2C(=O)COc3ccc(S(=O)(=O)N4CCCCCC4)cc32)c1`, the inhibition is 25.2% (inactive). As to `c1c2c(cc3sc(N4CCCCC4)nc13)OCCO2`, the inhibition is 43.1% (active). Then `O=C(CCl)Nc1cccc(CP(=O)(c2ccccc2)c2ccccc2)c1`, with 9.52% (inactive); and `S=c1ccc2ccccc2[nH]1`, with 8.36% (inactive); and `CCOc1ccccc1-n1c(SCC(=O)NCc2ccco2)nnc1-c1ccncc1`, with 8.51% (inactive). To `COc1ccc(-c2nc3cnccn3c2NC(C)(C)CC(C)(C)C)cc1O` belongs 32.9% (inactive); to `Cc1[nH]n(C(N)=S)c(=O)c1N=Nc1ccc(Cl)cc1Cl`, 47.4% (active).

In the case of `Cc1cc(-c2nnc(CCC(=O)NC(c3ccccc3)c3ccccc3)o2)no1`, the inhibition was -7.23% (inactive). Consider `O=C(CSc1ncn[nH]1)Nc1ccc(Br)cc1Br`, for which the inhibition was -12.6% (inactive). With `Cc1ccc(-n2nc(C)c(/C=N/NC(=O)c3cccs3)c2Cl)cc1`, the inhibition was -6.6% (inactive). To `Cc1nc(-c2ccccc2)sc1C(=O)/C=C/N(C)C` belongs 5.62% (inactive); to `N#Cc1cccc(NC(=O)C2CCCN(C(=O)c3ccc(Cl)cc3)C2)c1` (stereo not drawn), 7.79% (inactive); to `COC(=O)c1cccc([N+](=O)[O-])c1CS(=O)(=O)c1ccc(C)cc1`, 24.5% (inactive). To `O=[N+]([O-])c1ccc(N2CCN(c3ccc(O)cc3)CC2)c(Cl)c1` belongs 40.3% (active); to `CCN(CC)C(=O)CSc1nnc(C2CCCCC2)o1`, 2.18% (inactive).

Take `O=S(=O)(Nc1ccc2nc(N3CCOCC3)sc2c1)c1ccccc1`: the inhibition was 3.87% (inactive). Then `O=C1[C@@H](c2ccccc2)[C@@H](c2ccccc2)N1c1cccnc1`, with 66.6% (active); and `Cc1ccc2cc(C#N)c(NCCNC(=S)NCCCN3CCOCC3)nc2c1`, with -0.527% (inactive); and `CC(C)(C)CN1CCNC(=O)C1CC(=O)NC1Cc2ccccc2C1` (stereo not drawn), with 16.6% (inactive).

Regarding `Clc1ccc(-c2csc(-c3ccncc3)n2)cc1`, the inhibition was 24.5% (inactive). Take `COC(=O)c1ccccc1NC(=O)Cc1ccccc1OC`: the inhibition was 10.2% (inactive). As to `CC(=O)Nc1nc2ccccc2n1Cc1ccc(C)cc1`, the inhibition was 19% (inactive). As to `CCOC(=O)c1c(Cc2ccc(Cl)cc2)c[nH]c1C`, the inhibition is 29.9% (inactive).

As to `COc1ccc(/C=C(\C#N)C(=O)ONC2=NCCCCC2)cc1`, the inhibition is 48.2% (active). Then `Cc1ccccc1CN1CCC(C(=O)Nc2ccc(Oc3cccnc3)cc2)CC1`, with 8.05% (inactive). Take `O=C(Nc1ccc2cn[nH]c2c1)c1ccc(S(=O)(=O)N2CCOCC2)cc1`: the inhibition is -2.72% (inactive). To `CCc1ccccc1N1CN(Cc2ccco2)CNC1=S` belongs 17.4% (inactive). To `COc1ccc2nc(/N=C(\N)NC(=O)Nc3ccccc3)nc(C)c2c1` belongs 50% (active). To `COC(=O)Cc1ccc(NC(=S)NCc2ccc(Cl)cc2)cc1` belongs 20.1% (inactive); to `OC(CNCC1CCCO1)Cn1c2ccc(Br)cc2c2cc(Br)ccc21` (stereo not drawn), 45.7% (active). Regarding `CCC(C)N(C)C1CCN(C(=S)Nc2ccc(OC)cc2)CC1` (stereo not drawn), the inhibition is 2.23% (inactive). Turning to `CCC(=O)Nc1cccc(C2=NOC3(C2)C[C@@H](C(N)=O)N(C(=O)c2cc([N+](=O)[O-])cc([N+](=O)[O-])c2C)C3)c1` (stereo partly drawn), the inhibition is 9.39% (inactive). `CCOC(=O)C(Cc1ccccc1)NC(=O)CCC(=O)c1ccc(OC)cc1` (stereo not drawn): the inhibition was 23.1% (inactive). `CC1(C)CC(=O)C=C(c2ccc(Cl)c(C(F)(F)F)c2)C1`: the inhibition is 0.973% (inactive). Then `O=C(Cn1c(NCCO)nc2ccccc21)c1ccc(Cl)cc1Cl`, with 1.93% (inactive); and `CC(=NCc1ccc2c(c1)OCO2)C1=C(O)c2ccccc2C1=O`, with 61.2% (active). Then `O=C(NC(=S)NC1CCCCC1)c1ccc(Cl)cc1`, with 34.7% (inactive). Consider `Cc1cccc(C(=O)N2CCc3c([nH]c4ccccc34)C2CC(C)C)n1` (stereo not drawn), for which the inhibition is 10.6% (inactive). To `COc1cc(C(=O)Nc2nccs2)cc(OC)c1OC` belongs 43.9% (active); to `COc1cccc(-n2c(=S)sc3c(=O)n(-c4ccccc4OC)c(SCC4OCCO4)nc32)c1`, 4.35% (inactive). For `CCCCNC(=O)Cn1nc(C)c(S(=O)(=O)N2CCOCC2)c1C`, the inhibition was -10.1% (inactive).

In the case of `Cc1cc([N+](=O)[O-])nn1CCCC(=O)Nc1cccnc1Cl`, the inhibition was 16.8% (inactive). Turning to `Fc1cccc(Cl)c1CSc1ccc(-c2ccco2)nn1`, the inhibition was 45.4% (active). Then `COc1cc(C=NNC(=O)c2cccnc2)ccc1OC(=O)c1ccccc1F`, with 4.11% (inactive).

As for `Cc1nn(-c2ccccc2)c2sc(C(=O)N(Cc3ccco3)C(C)C(=O)NC(C)(C)C)cc12` (stereo not drawn), the inhibition was 14.2% (inactive). As to `C/C(CC(=O)Nc1cccc(F)c1)=N\NC(=O)C(=O)NC1CCCCC1`, the inhibition is 15.5% (inactive). Then `O=C1COc2ccc(C(=O)COC(=O)c3cccnc3Cl)cc2N1`, with -6.62% (inactive).

Turning to `COc1ccccc1OCCC(=O)OCC(=O)NC(=O)NC(C)(C)C`, the inhibition is 17.9% (inactive).

As for `Cn1c(CCCOc2ccc(Cl)cc2Cl)n[nH]c1=S`, the inhibition is 47.8% (active). Then `CCc1nn(CCCC(=O)Nc2ccc(C)c(C)c2)c(=O)c2cc3occc3n12`, with 33.6% (inactive); and `O=C(NCc1ccc2c(c1)OCO2)c1c(-c2ccsc2)sc2ccccc12`, with 5.6% (inactive).

The values above are taken from PubChem BioAssay AID463190 (Sanford-Burnham Center for Chemical Genomics, 2010).
